Hits are enriched below; roughly 10% of the tested compounds scored in any of these assays.
JMJD2A Tudor inh = qHTS Assay for Inhibitors of JMJD2A-Tudor Domain; Lysine-specific demethylase 4A (Homo sapiens), O75164; AlphaScreen JMJD2A-Tudor / H3K4me3 peptide binding; Potency, µM (highest dose often 114 µM), for inactives: at the highest dose activity change, negative = inhibition, hits mostly inhibitors; 4.4% of 390,000 active; AID 504339, 2011; further: on the % scale 0 is the no-effect control and ±100 the full control effect; nearly all actives have a fitted effect of over 50% in size
G9a block = qHTS Assay for Inhibitors of Histone Lysine Methyltransferase G9a; G9a H3K9 monomethylation, AlphaScreen, 2 h; 8.8% of 350,000 active; Potency, µM (top dose mostly 102 µM), for inactives: at the top dose activity, negative = inhibition, hits mostly inhibitors; AID 504332, 2011; further: on the % scale 0 is the no-effect control and ±100 the full control effect; nearly all actives have a fitted effect of over 75% in size
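Signal arises when biotinylated H3K9 peptide, once monomethylated, bridges streptavidin donor and antibody-captured acceptor beads. Enzyme at 20 nM was preincubated 15 min with test compounds; peptide 500 nM and SAM 20 uM then reacted for 2 h.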
HP1b chromo inh = HTS for Inhibitors of HP1-beta Chromodomain Interactions with Methylated Histone Tails | Chromobox protein homolog 1 (Homo sapiens), P83916 | AlphaScreen HP1-beta / biotin-H3K9me3 peptide binding | Potency, µM (series often up to 114 µM), inactives show top-dose activity change, negative = inhibition, actives largely listed as inhibitors | 0.56% of 390,000 active | AID 540317, 2011; further: nearly all actives have a fitted effect of over 70% in size
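Compound inhibition of the preformed complex between 50 nM HP1-beta and 50 nM biotinylated H3K9me3 peptide was read by AlphaScreen. Buffer was PBS pH 7.4 with 0.01% Tween-20. Incubations ran 30 min at room temperature, with 10 ug/mL donor/acceptor beads.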
L3MBTL1 inh = qHTS Assay for the Inhibitors of L3MBTL1; 0.66% of 230,000 active; AlphaScreen L3MBTL1–H3K9me1 peptide binding; Potency, µM (highest dose often 57.1 µM), without a hit: at the highest dose activity, negative = inhibition, most hits filed as inhibitors; Lethal(3)malignant brain tumor-like protein 1 (Homo sapiens), Q9Y468; further: on the % scale 0 is the no-effect control and ±100 the full control effect; nearly all actives have a fitted effect of over 60% in size
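AlphaScreen assay: L3MBTL1 (50 nM final) was preincubated 30 min at room temperature with biotinylated H3(1-15)K9me1 peptide (75 nM final), then 30 min with library compounds; streptavidin donor and nickel chelate acceptor beads (10 ug/mL final) added, 30 min dark.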
BAZ2B inh = qHTS Assay for Inhibitors of BAZ2B | Bromodomain adjacent to zinc finger domain protein 2B (Homo sapiens), Q9UIF8 | AlphaScreen BAZ2B-H3K14Ac peptide displacement | Potency, µM (titrated, usually from 114 µM), for inactives: at the top dose activity change, negative = inhibition, hits mostly inhibitors | 4.4% of 360,000 active; further: on the % scale 0 is the no-effect control and ±100 the full control effect; nearly all actives have a fitted effect of over 60% in size
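AlphaScreen displacement of biotin-H3(5-23)K14Ac peptide (50 nM final) from BAZ2B (50 nM final) in PBS pH 7.4, 0.01% Tween-20; complex preformed 30 min RT, then compounds (top 110 uM) 30 min RT, beads 20 min dark.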
GLS inh = qHTS for Inhibitors of Glutaminase (GLS); GLS enzymatic activity, qHTS titration; Potency, µM (highest dose often 45.5 µM), inactives show at the top dose activity change, negative = inhibition, usual class: inhibitors; 0.21% of 410,000 active; further: on the % scale 0 is the no-effect control and ±100 the full control effect
Target sequence (O94925 whole entry, looked up): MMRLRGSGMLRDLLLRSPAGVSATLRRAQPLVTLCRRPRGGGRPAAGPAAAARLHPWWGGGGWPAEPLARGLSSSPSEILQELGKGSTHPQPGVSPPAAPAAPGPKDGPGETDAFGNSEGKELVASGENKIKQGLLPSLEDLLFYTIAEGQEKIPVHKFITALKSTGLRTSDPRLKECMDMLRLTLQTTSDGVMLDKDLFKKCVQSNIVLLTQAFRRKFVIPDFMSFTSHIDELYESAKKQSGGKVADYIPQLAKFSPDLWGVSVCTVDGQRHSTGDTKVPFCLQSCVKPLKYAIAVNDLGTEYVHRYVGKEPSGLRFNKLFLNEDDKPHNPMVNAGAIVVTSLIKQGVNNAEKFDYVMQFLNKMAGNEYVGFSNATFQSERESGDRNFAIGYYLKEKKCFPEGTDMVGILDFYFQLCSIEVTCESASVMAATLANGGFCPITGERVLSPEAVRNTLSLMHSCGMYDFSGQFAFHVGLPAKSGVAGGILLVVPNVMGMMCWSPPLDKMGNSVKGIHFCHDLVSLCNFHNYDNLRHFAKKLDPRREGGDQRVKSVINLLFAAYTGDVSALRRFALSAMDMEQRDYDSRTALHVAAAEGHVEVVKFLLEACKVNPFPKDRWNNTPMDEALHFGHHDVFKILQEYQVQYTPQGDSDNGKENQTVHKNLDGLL
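hKGA; 45 mM KH2PO4 pH 8.2 + 0.02% Tween-20; cpd via pin tool; 1 mM Gln soln; GluOx/HRP/Amplex Red; RT 30 min; fluor. t0 & final.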
* hit, by the source's call; ? = inconclusive; nt = no result shown; [ ] = dose if it differs, or a comment. The call rests on the fitted dose curve; in most records, active means well fitted curve in the direction sought with a large enough effect; inconclusive means small, poorly fitted or top-dose-only effect, or another doubt; inactive means no such curve, though single readings can be large; an effect the other way counts as inactive or inconclusive. Potency means the concentration at half of the fitted maximal effect.

SMILES	JMJD2A Tudor inh	G9a block	HP1b chromo inh	L3MBTL1 inh	BAZ2B inh	GLS inh
O=C(Nc1cccc(S(=O)(=O)NC2=NCCCCC2)c1)C1COc2ccccc2O1 (stereo unspecified)	?	50.1µM*	-15.5%	-0.4%	56.2µM*	-15.6%
CC(C)c1cnc2c(c1SCc1cccc(F)c1)c(=O)n(C)c(=O)n2C	11.0%	-41.0%[59 µM]	31.3%[57 µM]	nt	8.5%	2.8%
Cc1cc(C)nc(SCCCNCc2ccccc2)n1	-15.4%	50.1µM*	27.9%	nt	-38.1%	1.6%
COc1ccc(S(=O)(=O)NCc2ccncc2)cc1NC(=O)c1ccccc1C	-23.5%	8.91µM*	2.8%	1.8%	12.4%	0.8%
O=C(COC(=O)C1CC(=O)N(c2ccc3c(c2)OCCO3)C1)NC1CCCc2ccccc21 (stereo unspecified)	-9.4%	79.4µM*	21.5%	-0.6%	-31.8%	-3.6%
COCC(C)NCc1cccc2ccccc12 (stereo unspecified)	31.6µM*	31.6µM*	-13.7%	5.3%	-36.8%	0.8%
O=C(Cn1ccn(-c2ccc(F)cc2)c(=O)c1=O)Nc1ccc(F)cc1	-1.3%	3.3%[59 µM]	29.3%	nt	-2.4%	7.3%
COCCNC(=O)CSc1cc(-c2ccccc2)c2ccc(OC)cc2n1	-23.8%	22.4µM*	48.1%	-4.7%	-15.0%	-19.6%
COc1ccc(NC(=O)c2cc3ccccc3cc2OC)cc1	?	28.5%	?	2.6%	5.6%	-24.9%
CCCS(=O)(=O)c1ncc(Cl)c(C(=O)N2CCN(c3ccc(OC)cc3)CC2)n1	-16.0%	11.2µM*	36.3%	nt	-3.1%	1.3%
O=C(COC(=O)c1ccc(C(F)(F)F)cc1)Nc1cccc(S(=O)(=O)N2CCCCC2)c1	-20.8%	10µM*	25.4%	-1.1%	-6.3%	0.2%
CCC1CCCCN1S(=O)(=O)c1ccc([N+](=O)[O-])cc1 (stereo unspecified)	-35.5%	70.8µM*	-1.0%	-3.9%	?	-0.7%
Cc1cccc(NC(=O)CSc2nncn2C)c1	-1.1%	-2.1%[59 µM]	19.2%	nt	-10.3%	-4.3%
CCOC(=O)CSc1nc2c(c(=O)[nH]c(=O)n2C)n1CCc1ccccc1	-7.5%	-1.0%	19.3%	-0.9%	2.9%	0.4%
O=C(CN1N=C(c2ccc(Cl)cc2)CCC1=O)NCc1ccc(F)cc1	-13.5%	5.5%[59 µM]	16.5%	nt	2.0%	3.7%
Cc1ccc(N2CCN(CC(O)COc3ccccc3)CC2)cc1 (stereo unspecified)	-24.7%	-19.3%	13.8%	0.9%	?	20.7%
CCOC(=O)c1sc(NNC(=O)c2ccc(F)cc2)nc1C	-6.5%	?	20.5%	16.4%	13.6%	?
COc1ccccc1-n1cnnc1SCC(=O)Nc1ncc(Cl)cc1Cl	50.1µM*	-10.0%[59 µM]	-4.7%	7.9%	-3.5%	1.8%
C[N+](C)(C)CCC(=O)c1cccc2ccccc12	nt	0.501µM*	nt	nt	nt	nt
Fc1ccccc1-n1[nH]nnc1=S	?	7.94µM*	?	nt	?	-24.7%
Cc1cccc(-n2nnc(-c3nc(-c4ccccc4)no3)c2N)c1C	-1.0%	0.1%[59 µM]	25.2%	nt	2.3%	-1.4%
CCN1CCN(c2ccc(S(=O)(=O)N3CCCCC3)cc2NC(=O)c2cccc(Cl)c2)CC1	?	31.6µM*	-14.6%	-5.8%	?	-2.7%
Cc1ccc(-n2nc3ccc(N)cc3n2)cc1Cl	4.0%	44.7µM*	30.2%	nt	?	2.0%
CC(=O)c1cnc(-c2ccccc2Cl)s1	-1.0%	-5.8%	26.6%	15.4%	2.2%	-8.9%
O=C1ON=C(c2ccc(Cl)cc2)/C1=C/c1ccc(O)cc1	-6.2%	50.1µM*	7.0%	nt	?	?
CC(C)CCn1c(=O)c2cccnc2n(CC(=O)Nc2ccc(F)cc2)c1=O	-4.4%	4.0%[59 µM]	43.4%	nt	-1.4%	-15.8%
CCn1cnc2c(Nc3cc(F)cc(F)c3)nc(C(=O)COc3c(F)c(F)cc(F)c3F)nc21	-16.4%	nt	nt	nt	nt	nt

Compound activity deposited in PubChem by National Center for Advancing Translational Sciences (NCATS).
